Screening data from PubChem.
KCNQ2 pot: enhances the rat KCNQ2 potassium channel. O88943. CHO-K1 KCNQ2, FluxOR thallium flux fluorescence; hits give high values. B-score at 10 µM. 310,000 compounds, 0.54% hits. AID 2239;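 active means fluorescence ratio B-score at least 3 SD of library B-scores, with initial fluorescence B-score within 3 of them, cut at about 5.3 in these data; same plate scores as AID 2156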;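 further: B-score of peak minus minimum over baseline fluorescence ratio after K+ and Tl+ stimulus; positive B-score means potentiation of KCNQ2 with more thallium influx and brighter signal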
Target sequence (O88943 whole entry, looked up): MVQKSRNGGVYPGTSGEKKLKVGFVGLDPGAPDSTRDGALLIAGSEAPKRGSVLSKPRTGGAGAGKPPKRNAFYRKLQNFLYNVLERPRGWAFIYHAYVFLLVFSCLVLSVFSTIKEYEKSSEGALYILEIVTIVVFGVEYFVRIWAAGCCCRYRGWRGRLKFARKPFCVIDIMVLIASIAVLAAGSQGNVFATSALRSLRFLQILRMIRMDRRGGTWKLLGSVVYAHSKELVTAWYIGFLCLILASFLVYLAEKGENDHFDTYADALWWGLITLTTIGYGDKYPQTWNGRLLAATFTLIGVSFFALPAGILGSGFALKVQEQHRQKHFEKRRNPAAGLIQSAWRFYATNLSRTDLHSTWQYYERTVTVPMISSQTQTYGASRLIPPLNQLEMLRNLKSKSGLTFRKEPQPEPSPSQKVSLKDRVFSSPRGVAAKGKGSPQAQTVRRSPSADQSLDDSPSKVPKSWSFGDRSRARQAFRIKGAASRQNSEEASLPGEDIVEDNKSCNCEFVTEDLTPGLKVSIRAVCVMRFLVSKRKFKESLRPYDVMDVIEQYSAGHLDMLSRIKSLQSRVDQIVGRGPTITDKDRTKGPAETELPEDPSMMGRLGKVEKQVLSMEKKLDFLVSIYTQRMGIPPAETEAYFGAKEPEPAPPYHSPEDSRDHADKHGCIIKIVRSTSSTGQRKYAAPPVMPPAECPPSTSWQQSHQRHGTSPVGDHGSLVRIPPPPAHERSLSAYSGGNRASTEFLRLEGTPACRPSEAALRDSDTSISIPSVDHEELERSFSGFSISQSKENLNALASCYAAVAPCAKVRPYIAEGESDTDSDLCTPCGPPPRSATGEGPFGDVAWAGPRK
KCNQ2 block: inhibitors of rat KCNQ2 potassium channel | O88943 | CHO-K1 KCNQ2, FluxOR thallium flux, 20 min; hits give low values | B-score at 10 µM | 310,000 compounds, 1.1% hits;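 active means fluorescence ratio B-score at most minus 3 library SDs, with starting brightness B-score within 2 library SDs, cut at about -5.5 in these data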
Each line names hits and unclear results; the compound was inactive in the other large screens. A selection: hits, their analogues and other compounds. The true share with any hit is near 1.6%.

CC(NCC(O)COc1ccc2ccccc2c1)c1ccccc1 (stereo not drawn)	none
CC(=O)Oc1ccc(/C(C)=N\N2CCN(Cc3ccc(Cl)cc3)CC2)cc1	none (no result: KCNQ2 pot)
O=C(Nc1cccc(-c2cnc3ccccc3n2)c1)C1CC(=O)N(c2ccccc2)C1 (stereo not drawn)	none
CCOC(=O)C1=C(C)N=c2s/c(=C\c3ccc(O)c([N+](=O)[O-])c3)c(=O)n2C1c1ccccc1OC (stereo not drawn)	KCNQ2 block -7.2
CN(CC(=O)Nc1ccc(N2CCOCC2)cc1)C(=O)CCc1cc(C(C)(C)C)c(O)c(C(C)(C)C)c1	none
Cc1ccc(N(CC(=O)Nc2cccc(Cl)c2C)S(C)(=O)=O)cc1	none (no result: KCNQ2 pot)
CCn1nc(NC(=O)c2ccccn2)c2cc3cc(C)ccc3nc21	none
CN1CCN(c2ccc(Cl)cc2NC(=O)/C=C/c2ccc(F)cc2)CC1	KCNQ2 block -5.6
COc1ccc(CC(=O)Nc2ccccc2N2CCCC2)cc1OC	none
CC(C)N1CCC(N2CCN(CC#Cc3ccccc3)CC2CCO)CC1 (stereo not drawn)	none (no result: KCNQ2 pot)
CC1CC(C)CN(C(=O)C2CCN(S(=O)(=O)c3cccc4cccnc34)CC2)C1 (stereo not drawn)	none
COC(=O)c1c(-c2ccc(F)cc2)csc1NC(=O)C1CCCO1 (stereo not drawn)	none
O=C(c1sc2ccccc2c1Cl)N1CCN(c2ccc(F)cc2)CC1	KCNQ2 block -6.6
CCCCn1c(SCC(=O)NCc2ccc(OC)c(C(=O)O)c2)nc2cc(S(N)(=O)=O)ccc21	none (no result: KCNQ2 pot)
O=C(Nn1c(SCc2ccccc2F)nc2ccsc2c1=O)c1ccccc1	KCNQ2 block -6.4
Cc1c(N=Cc2cc(Br)cc(Br)c2O)cccc1C(=O)O	KCNQ2 pot 9.5
COc1cccc(NC(=O)c2cccc(C(=O)Nc3cccc(OC)c3)c2)c1	none
CC(OC(=O)c1nn(C)c(=O)c2ccccc12)C(=O)Nc1ccc(S(N)(=O)=O)cc1 (stereo not drawn)	none
Cc1ccc(NC(=S)C2=C(O)c3ccccc3N(C)S2(=O)=O)cc1	none
CCOC(=O)C1=C(N)OC2=C(C(=O)CC(C)(C)C2)C1C1CCCCC1 (stereo not drawn)	KCNQ2 block -7.5
COc1ccc(CCN(Cc2cc3cc(C)c(C)cc3nc2Cl)C(=O)C2CC2)cc1	KCNQ2 block -6.5
C=CCn1c(SCC(=O)NCc2ccccc2)nnc1-c1ccccc1O	none (no result: KCNQ2 pot)
CCC(=O)c1ccc(OCC(O)CN(CCc2ccccc2)Cc2ccccc2)cc1 (stereo not drawn)	KCNQ2 block -7.6
Cc1ccc(-c2nnc(SCc3ccc(C#N)cc3)n2Cc2ccco2)cc1	none (no result: KCNQ2 pot)
CC(C)(C)OC(=O)N[C@@H](Cc1ccccc1)c1nnc(S(=O)(=O)Cc2cccc(F)c2)o1	none (no result: KCNQ2 pot)
CCN1/C(=C/c2ccc3ccccc3[n+]2CC)C=Cc2ccccc21	KCNQ2 block -15
CN(Cc1ccccc1)C(=O)C1CCN(S(=O)(=O)c2cccc3nonc23)CC1	none
COCCn1c(=O)[nH]c2cc(C(=O)N3CCN(c4cccc(C)c4C)CC3)ccc2c1=O	none
COc1cccc(/C=N/N2CCN(c3ccccc3OC)CC2)c1	KCNQ2 block -5.5
O=C(NCC1OCCCN1S(=O)(=O)c1cc(F)ccc1F)C(=O)NC1CCCC1 (stereo not drawn)	none (no result: KCNQ2 pot)
CCCn1c(=O)c(C(=O)NCc2ccc3c(c2)OCO3)c(O)c2ccccc21	KCNQ2 block -5.87
CN(Cc1nc(Cc2cccc(C(F)(F)F)c2)no1)C1CC(C)(C)NC(C)(C)C1	none
OCc1cn(-c2ccccc2)nc1-c1ccc(-c2nn(-c3ccccc3)cc2CO)cc1	none
COc1cc2c(cc1OC)C(c1ccc(-c3ccc(Cl)c(Cl)c3)o1)=NCC2	KCNQ2 block -8.8
CC(Sc1nc2sc3c(c2c(=O)n1-c1ccccc1)CCCC3)C(=O)O (stereo not drawn)	none
O=C1c2ccccc2C(=O)C12OC(c1ccccc1)C1(C(=O)c3ccccc3C1=O)C2c1ccc([N+](=O)[O-])cc1 (stereo not drawn)	KCNQ2 block -7.9
C[C@]1(C(=O)NCc2cc(F)cc(C(F)(F)F)c2)C=C[C@@H](Cc2ccccc2)N1C(=O)c1ccccc1	KCNQ2 block -7.17
CCCn1c(SCC(=O)NCC)nc2sc3c(c2c1=O)CCC3	none (no result: KCNQ2 pot)
CN(C)S(=O)(=O)c1cc(NC(=O)CNCCN2CCOCC2)ccc1Cl	none
CCOC(=O)C1CCN(C(=O)Cn2ncc3c([nH]c4ccccc43)c2=O)CC1	none (no result: KCNQ2 pot)
CC(C)CN1CCC(=O)N([C@H](COc2ccccc2)c2ccccc2)CC1	none (no result: KCNQ2 pot)
CCN(C(=O)CN1CCN(S(=O)(=O)c2cc(Cl)ccc2Cl)CC1)c1c(N)n(Cc2ccccc2)c(=O)[nH]c1=O	none
Cc1ccccc1C(=O)Nc1ccccc1NC(=O)c1ccccc1Br	none (no result: KCNQ2 pot)
CC1=NN(C(=O)c2nn(C)cc2Br)C(O)(C(F)(F)F)C1 (stereo not drawn)	none (no result: KCNQ2 pot)
CS(=O)(=O)c1ccc(Cl)c(NC(=O)c2cc(S(=O)(=O)N3CCOCC3)ccc2N2CCCC2)c1	none
Cc1ccn2c(=O)c(NC(=O)c3cccs3)c(C)nc2c1	none
CCOc1ccc(-c2nc(C#N)c(N3CCN(Cc4ccccc4)CC3)o2)cc1	KCNQ2 block -6.2
COc1ccccc1NC(=O)N(Cc1ccco1)Cc1cc2cc(C)cc(C)c2[nH]c1=O	KCNQ2 block -6
Cc1ccc(NC(=O)N(Cc2ccco2)Cc2cc3cc(C)cc(C)c3nc2Cl)cc1	KCNQ2 block -6.8
CCc1ccc(N2CC(C(=O)Nc3ccc(S(=O)(=O)NCC4CCCO4)cc3)CC2=O)cc1 (stereo not drawn)	none
CCCc1ccc(S(=O)(=O)N2CCN(Cc3ccco3)CC2)cc1	KCNQ2 block -5.87
O=C1CCCN1C(=O)COc1ccccc1[N+](=O)[O-]	none
COc1cccc(NC(=O)N2CCC(NC(=O)c3ccco3)CC2)c1	none
CC(C)/C(=N/Nc1ccccc1[N+](=O)[O-])c1ccccc1	KCNQ2 block -6.4
c1ccc(-c2cn(-c3ccccc3)c3ncnc(NCCCN4CCOCC4)c23)cc1	KCNQ2 block -5.59
CCN(CC)C(=O)N1CCc2ccccc2C1CN1C(=O)c2ccccc2C1=O (stereo not drawn)	KCNQ2 block -6.2
CC(C)N(CCCNC(=O)c1nn(C)c2c1CS(=O)(=O)c1ccccc1-2)Cc1ccccc1	none
COc1ccccc1NC(=O)N(Cc1ccco1)Cc1cc2ccc(C)c(C)c2[nH]c1=O	none (no result: KCNQ2 pot)
OC(c1ccccc1)(c1ccc(F)cc1)C(c1ccccc1)N1CCOCC1 (stereo not drawn)	KCNQ2 block -5.7
COc1cc(NC(=O)CSc2nc(C)c(C)c(C)n2)cc(OC)c1	none
Cc1cc(C)n(C(=O)c2cccc(S(=O)(=O)N3CCOCC3)c2)n1	none (no result: KCNQ2 pot)
S=c1[nH]nc(-c2cc3c(s2)-c2ccccc2CC3)o1	KCNQ2 pot 16
CCOc1ccc(-n2ccnc2SCC(=O)Nc2cc(C)on2)cc1	none
COc1cc(/C=N/NC(=O)Cc2ccccc2)ccc1Oc1ccc([N+](=O)[O-])cc1[N+](=O)[O-]	none
CCn1c(=O)c(-c2cc(=O)[nH][nH]2)c(O)c2ccccc21	none (no result: KCNQ2 pot)
O=C(Oc1c(-c2ccccc2Cl)oc2ccccc2c1=O)c1ccc(Cl)cc1	KCNQ2 block -6.94
Cc1cc(C)cc(OCC(=O)Nc2ccc3c4c(cccc24)CC3)c1	none
O=C(Nc1ccc(Cl)cc1)N(C1=NCCC1)c1ccc(OC(F)F)cc1	KCNQ2 block -5.7
Cc1cccc2cc(CN(Cc3ccco3)C(=O)Nc3cccc(C#N)c3)c(Cl)nc12	none (no result: KCNQ2 pot)
COc1ccc(OCc2cc(C(=O)N(C)C(C)c3ccon3)no2)c(Cl)c1 (stereo not drawn)	none
CC1=NN(C(=O)c2c(Br)c(C)nn2C)C(O)(C(F)(F)F)C1 (stereo not drawn)	KCNQ2 pot 11
COc1ccc(C(CNC(=O)c2ccc(S(=O)(=O)N3CCCC3)cc2)N2CCOCC2)cc1 (stereo not drawn)	none (no result: KCNQ2 pot)
